Drawing on PubChem BioAssay (Tox21), this text covers Potency, outcome and max activation for eight compounds.

Unmarked numbers belong to inactive results. Inconclusive results are not listed. Activity calls are given as the source filed them. Unless noted, the call rests on the fitted dose curve; in most records, active means well fitted curve in the direction sought with a large enough effect in the repeat runs; inconclusive means weak or mixed curves; inactive means no such curve, though single readings can be large; an effect the other way counts as inactive or inconclusive.

Assay [1] is described as follows: qHTS assay to identify small molecule agonists of the estrogen receptor alpha (ER-alpha) signaling pathway in the presence of an antagonist - cell viability counter screen (AID 1259386).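 Further: series mostly up to about 92 µM; cells exposed to compounds for 22 h at 37 °C before the viability read; nearly all actives have a fitted effect of over 30% in size.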 Summed up:
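Read-out: CellTiter-Fluor fluorescence after 1hr reagent incubation, measured in the same wells as the luciferase readout. VM7Luc4E2 cells were exposed to 15 compound concentrations with 10.0nM ICI-182,780 for 22hr at 37C.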
(qHTS replaces the single test concentration by a dilution series.)

For assay [2], the target named is Progesterone receptor (Homo sapiens) (UniProt P06401). The assay is described as follows: qHTS assay to identify small molecule agonists of the progesterone receptor (PR) signaling pathway (AID 1346784; calls by dose curve; further: nearly all actives have a fitted effect of over 30% in size). Summed up:
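Reporter assay, GripTite PR-UAS-bla HEK 293T cells: 16 hr exposure to DMSO-dissolved compounds at 37C, 5% CO2, in steroid-depleted (2% charcoal-stripped FBS) medium; beta-lactamase measured by FRET fluorescence.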

Assay [3] has the same target. The assay is described as follows: qHTS assay to identify small molecule antagonists of the progesterone receptor (PR) signaling pathway (AID 1346795; active means well fitted inhibition curve with a large enough effect in the signal ratio in the repeat runs, not every such curve was filed as active; the % refers to the signal ratio). Put shortly: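 Stimulus R5020 at 1 nM final; cells HEK293T PR-UAS-bla; medium with 2% charcoal-stripped FBS; compound exposure 16 hr at 37C, 5% CO2; detection by FRET beta-lactamase substrate, 2 hr, room temperature.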

The nature of assay [4]: qHTS assay to identify small molecule antagonists of the progesterone receptor (PR) signaling pathway - cell viability counter screen (AID 1346798). Further: series mostly up to about 92 µM; nearly all actives have a fitted effect of over 50% in size. Put shortly:
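In the same plates used for the beta-lactamase readout, cell viability of compound- and R5020-treated PR-UAS-bla HEK293T cells (16 hr, 37C) was assessed by CellTiter-Glo luminescence.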

Assay [5] is described as follows: qHTS assay to identify small molecule agonists of the progesterone receptor (PR) signaling pathway - cell viability counter screen (AID 1346799; calls by dose curve; further: nearly all actives have a fitted effect of over 45% in size). Summed up:
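Multiplexed viability read: CellTiter-Glo luminescence, 30 min RT, following LiveBLAzer FRET measurement on PR-UAS-bla HEK293T cells exposed to compounds 16 hr.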

The nature of assay [6]: qHTS assay to identify small molecule antagonists of the TGF-beta/Smad signaling pathway - cell viability counter screen (AID 1346824). Further: nearly all actives have a fitted effect of over 50% in size. Put shortly: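 Cytotoxicity counter-screen run in the same wells as the beta-lactamase Smad reporter read: CellTiter-Glo luminescence after 30 min at room temperature. HEK 293T SBE-bla cells had 5 hr compound exposure at 37 C with TGF-beta1 (0.25 ng/mL stock).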

Assay [7] can be described thus: qHTS assay to identify small molecule agonists of the TGF-beta/Smad signaling pathway - cell viability counter screen (AID 1346829). Further: top concentration of the series differs between compounds; nearly all actives have a fitted effect of over 45% in size. Put shortly: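 CellTiter-Glo luminescence readout; SBE-bla HEK 293T cells, overnight plating, compound 5 hr at 37 C/5% CO2, then bla substrate 2 hr RT, then CellTiter-Glo 30 min RT.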
Assay [8] in a line: Human pregnane X receptor (PXR) small molecule agonists, qHTS cell viability counter screen (AID 1346977). Further: nearly all actives have a fitted effect of over 50% in size. Summed up:
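In each well, the PXR reporter HepG2 line was checked for viability: CellTiter-Fluor reagent added 23hr post-dosing, fluorescence read after 1hr incubation at 37C.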

The nature of assay [9]: Caspase-3/7 induction in HepG2 cells by small molecules, qHTS assay (AID 1346978). Further: nearly all actives have a fitted effect of over 15% in size. Summed up:
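Caspase-3/7 induction was measured by Caspase-Glo 3/7 luminescence (30 min, room temperature) after a 17 hr compound exposure of wild-type HepG2 cells seeded at 2,000 per well and pre-incubated 5 hr.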

The nature of assay [10]: Caspase-3/7 induction in CHO-K1 cells by small molecules, qHTS assay (AID 1346980). Further: nearly all actives have a fitted effect of over 15% in size. Put shortly:
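Luminescent Caspase-Glo 3/7 read (30min, room temperature) quantified apoptosis induction. Cells were wild-type CHO-K1, treated with compound for 17hr at 37 C and 5% CO2.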

Assay [11] in a line: Caspase-3/7 induction in HepG2 cells by small molecules, qHTS cell viability counter screen (AID 1346981). Further: series mostly up to about 92 µM; nearly all actives have a fitted effect of over 30% in size. Put shortly: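 Fluorescence read-out of live-cell protease activity (CellTiter-Fluor) after 1 hr with reagent. This was measured in the same wells as the caspase-3/7 luminescence, on HepG2 cells exposed to DMSO-dissolved compounds for 16 hr at 37 C.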
For assay [12], the target named is Nuclear receptor subfamily 1 group I member 2 (Homo sapiens) (UniProt O75469). The assay is described as follows: Human pregnane X receptor (PXR) small molecule agonists, qHTS assay (AID 1346982). Further: nearly all actives have a fitted effect of over 35% in size. Further: potency means the concentration at half of the fitted maximal effect. Put shortly: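 HepG2 PXR-Luc reporter line, 5% charcoal-stripped FBS; 5 hr pre-incubation, compound (DMSO) 24 hr at 37 C/5% CO2; ONE-Glo 30 min RT; luminescence read-out.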

Assay [13] deals with Acetylcholinesterase (Homo sapiens) (UniProt P22303). In words: Acetylcholinesterase (AChE) small molecule antagonists: colormetric cell-based qHTS assay (AID 1347395; calls by dose curve; further: nearly all actives have a fitted effect of over 30% in size). Summed up: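 After overnight attachment at 37 C, SH-SY5Y cells get 30 min compound exposure; detection cocktail (acetylthiocholine, DTNB) then incubates 90 min at 37 C, and absorbance reflects AChE-generated thiocholine.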

The nature of assay [14]: qHTS assay to identify small molecule agonists of the TGF-beta/Smad signaling pathway (AID 1346859; active means well fitted activation curve with a large enough effect in the signal ratio in the repeat runs, not every such curve was filed as active; the % refers to the signal ratio; further: series mostly up to about 77 µM). Put shortly: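 Screening used HEK 293T SBE-bla cells at 4,000/well. Test agents: 5 hr, 37 C. Detection: FRET substrate, 2 hr RT, then excitation 405 nm with emissions at 460 and 530 nm.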
The target in assay [15] is Thyrotropin-releasing hormone receptor (Homo sapiens) (UniProt P34981). The assay is described as follows: qHTS assay to identify small molecule antagonists of the thyrotropin-releasing hormone receptor (TRHR) signaling pathway (AID 1346877; active means well fitted inhibition curve with a large enough effect in the repeat runs, not every such curve was filed as active; further: series mostly up to about 51 µM). Put shortly: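 HEK293/TRHR cells, 18 h, 37 °C; Ca2+ dye 2 h; cpd 5 min RT; TRH 1 nM final; fluorescence read 3 min, 1 s intervals; 15 concs, triplicate.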

The target is the same in assay [16]. The assay is described as follows: qHTS assay to identify small molecule agonists of the thyrotropin-releasing hormone receptor (TRHR) signaling pathway (AID 1346891; calls by dose curve; further: series mostly up to about 58 µM). Summed up: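 Readout was intracellular calcium fluorescence in TRHR-Hek293 cells. Cells were incubated 18 h, dye-loaded 2 h at 37 °C, and treated with compound in agonist mode.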
Assay [17] is described as follows: Caspase-3/7 induction in CHO-K1 cells by small molecules, qHTS cell viability counter screen (AID 1346979). Further: nearly all actives have a fitted effect of over 35% in size. Put shortly: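 Following a 5hr settling period, CHO-K1 cells at 1,500 per well received DMSO-dissolved compounds. Cell viability was quantified 16hr later by CellTiter-Fluor fluorescence, measured after 1hr with reagent at 37C.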
In assay [18] the target is Nuclear receptor subfamily 1 group I member 2 (Rattus norvegicus) (UniProt Q9R1A7). In words: Rat pregnane X receptor (rPXR) activation by small molecules, qHTS assay (AID 1346983). Further: nearly all actives have a fitted effect of over 20% in size. To be noted: rPXR luciferase reporter cells, One-Glo luminescence, 24 h; stronger effect = higher value. Put shortly: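 Luminescent readout (One-Glo luciferase, 30 min room temperature) followed 24 hr compound treatment at 37 C of rPXR cells plated 2,000 per well and preincubated 5hr; qHTS format with compounds delivered in DMSO.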

The target of assay [19] is Nuclear receptor subfamily 1 group I member 2 (Homo sapiens) (UniProt O75469). The assay is described as follows: CYP3A4 induction through human pregnane X receptor (PXR) by small molecules, qHTS assay (AID 1346984). Further: nearly all actives have a fitted effect of over 40% in size. Put shortly: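 HepG2-derived DPX-2 line carrying PXR plus a CYP3A4-promoter luciferase reporter; cells plated 5 hr, compound-exposed 24 hr at 37C. CYP3A4 activity probed with 3uM (final) Luciferin-IPA for 3hr, then luciferase read after One-Glo.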

Assay [20] has the same target. In words: Human pregnane X receptor (PXR) activation by small molecules, qHTS assay (AID 1346985). Further: nearly all actives have a fitted effect of over 40% in size. Summed up: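 DPX-2 cells (HepG2 co-transfected with a PXR response element and a CYP3A4-promoter luciferase construct) were seeded at 2,000 per well, rested 5 hr at 37C, then exposed to DMSO-dissolved compounds for 24 hr. Activation was read as luciferase luminescence.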
On the % scale 0 is the no-effect control and ±100 the full control effect.

Nuclear receptor subfamily 1 group I member 2 (Homo sapiens), sequence (O75469 whole entry, looked up): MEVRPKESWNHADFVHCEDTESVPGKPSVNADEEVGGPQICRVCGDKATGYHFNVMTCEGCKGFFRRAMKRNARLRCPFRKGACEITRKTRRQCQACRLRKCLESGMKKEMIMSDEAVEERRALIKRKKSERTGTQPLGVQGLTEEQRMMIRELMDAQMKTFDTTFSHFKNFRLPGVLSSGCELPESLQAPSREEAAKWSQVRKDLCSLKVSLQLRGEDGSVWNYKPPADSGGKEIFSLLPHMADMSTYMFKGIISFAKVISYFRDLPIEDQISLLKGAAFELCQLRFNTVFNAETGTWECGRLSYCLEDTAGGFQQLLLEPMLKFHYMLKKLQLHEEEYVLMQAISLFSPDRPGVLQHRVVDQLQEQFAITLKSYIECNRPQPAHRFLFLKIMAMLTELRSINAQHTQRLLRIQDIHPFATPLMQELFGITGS
Nuclear receptor subfamily 1 group I member 2 (Rattus norvegicus), sequence (Q9R1A7 whole entry, looked up): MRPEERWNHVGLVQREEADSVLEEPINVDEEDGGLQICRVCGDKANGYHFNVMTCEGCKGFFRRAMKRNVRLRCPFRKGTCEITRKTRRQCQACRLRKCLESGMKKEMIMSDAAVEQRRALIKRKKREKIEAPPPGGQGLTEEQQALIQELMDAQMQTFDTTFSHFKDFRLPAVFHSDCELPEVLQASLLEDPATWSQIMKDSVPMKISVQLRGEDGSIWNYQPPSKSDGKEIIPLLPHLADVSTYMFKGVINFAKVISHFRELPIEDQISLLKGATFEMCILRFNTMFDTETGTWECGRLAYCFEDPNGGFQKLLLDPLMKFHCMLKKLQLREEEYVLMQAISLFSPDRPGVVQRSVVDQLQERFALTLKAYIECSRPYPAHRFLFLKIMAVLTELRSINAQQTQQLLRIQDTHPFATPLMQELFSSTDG
Thyrotropin-releasing hormone receptor (Homo sapiens), sequence (P34981 whole entry, looked up): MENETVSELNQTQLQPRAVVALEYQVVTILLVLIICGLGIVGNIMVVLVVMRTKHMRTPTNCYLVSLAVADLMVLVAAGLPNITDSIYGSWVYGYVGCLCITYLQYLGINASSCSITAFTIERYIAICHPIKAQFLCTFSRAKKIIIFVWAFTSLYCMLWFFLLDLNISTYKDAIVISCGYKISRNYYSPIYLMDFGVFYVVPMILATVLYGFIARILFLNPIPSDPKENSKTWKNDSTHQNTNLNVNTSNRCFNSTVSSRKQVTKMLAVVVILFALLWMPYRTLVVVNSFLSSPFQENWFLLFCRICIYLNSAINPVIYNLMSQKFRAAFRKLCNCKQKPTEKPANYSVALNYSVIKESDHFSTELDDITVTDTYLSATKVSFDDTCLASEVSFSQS
Acetylcholinesterase (Homo sapiens), sequence (P22303 whole entry, looked up): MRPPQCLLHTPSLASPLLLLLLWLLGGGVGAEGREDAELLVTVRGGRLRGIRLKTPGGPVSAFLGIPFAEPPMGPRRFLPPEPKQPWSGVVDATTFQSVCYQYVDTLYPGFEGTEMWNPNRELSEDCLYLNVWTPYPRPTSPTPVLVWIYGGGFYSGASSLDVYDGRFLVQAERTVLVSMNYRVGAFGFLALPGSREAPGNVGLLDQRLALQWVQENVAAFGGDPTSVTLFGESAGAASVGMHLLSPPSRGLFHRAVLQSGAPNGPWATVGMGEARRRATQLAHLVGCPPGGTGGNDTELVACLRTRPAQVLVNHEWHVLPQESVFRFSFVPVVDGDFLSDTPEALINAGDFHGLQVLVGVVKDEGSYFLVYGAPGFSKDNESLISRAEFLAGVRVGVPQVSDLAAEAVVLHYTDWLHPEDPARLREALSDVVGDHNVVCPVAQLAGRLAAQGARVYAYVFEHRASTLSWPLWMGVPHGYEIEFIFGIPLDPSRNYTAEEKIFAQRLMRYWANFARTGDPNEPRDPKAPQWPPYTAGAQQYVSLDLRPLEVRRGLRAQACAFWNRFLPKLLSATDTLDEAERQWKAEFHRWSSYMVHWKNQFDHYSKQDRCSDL
Progesterone receptor (Homo sapiens), sequence (P06401 whole entry, looked up): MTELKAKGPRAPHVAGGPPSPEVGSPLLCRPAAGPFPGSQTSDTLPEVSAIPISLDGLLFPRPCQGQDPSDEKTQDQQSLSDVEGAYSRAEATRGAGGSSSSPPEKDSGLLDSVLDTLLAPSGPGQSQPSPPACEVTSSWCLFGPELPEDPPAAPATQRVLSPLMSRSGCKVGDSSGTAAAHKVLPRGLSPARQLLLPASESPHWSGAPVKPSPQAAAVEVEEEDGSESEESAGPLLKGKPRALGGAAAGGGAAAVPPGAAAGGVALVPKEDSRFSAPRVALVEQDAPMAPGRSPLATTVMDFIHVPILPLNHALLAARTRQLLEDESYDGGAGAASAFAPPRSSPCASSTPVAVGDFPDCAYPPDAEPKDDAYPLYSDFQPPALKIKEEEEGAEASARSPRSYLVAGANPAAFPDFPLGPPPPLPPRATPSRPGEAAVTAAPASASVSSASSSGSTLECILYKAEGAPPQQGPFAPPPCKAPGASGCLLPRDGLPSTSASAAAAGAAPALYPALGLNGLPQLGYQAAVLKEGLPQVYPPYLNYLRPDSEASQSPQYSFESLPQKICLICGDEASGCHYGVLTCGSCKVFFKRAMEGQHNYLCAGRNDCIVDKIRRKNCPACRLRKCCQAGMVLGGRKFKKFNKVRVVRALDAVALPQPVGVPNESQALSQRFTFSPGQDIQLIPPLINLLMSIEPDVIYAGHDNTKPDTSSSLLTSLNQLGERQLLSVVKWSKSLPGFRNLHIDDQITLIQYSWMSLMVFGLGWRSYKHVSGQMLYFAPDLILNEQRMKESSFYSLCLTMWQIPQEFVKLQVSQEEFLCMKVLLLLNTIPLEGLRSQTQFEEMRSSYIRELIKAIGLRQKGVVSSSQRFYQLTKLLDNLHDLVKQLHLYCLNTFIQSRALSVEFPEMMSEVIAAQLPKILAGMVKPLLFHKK

With `CC(C)(C#N)C(C)(C)C#N`, the Potency entry in assay [1], in [2], in assay [3], in [4], in assay [5] and in assay [6] was “inactive” in each case. Further, the Potency result in [7], in assay [8], in assay [9], in [10], in [11] and in [12] was “inactive” throughout. Moreover, the Potency entry in assay [13] was “inactive”.
Turning to `CC(C)(c1ccccc1)c1cc(-n2nc3ccccc3n2)c(O)c(C(C)(C)c2ccccc2)c1`, the Potency result in assay [1], in assay [2], in assay [3], in [4], in [6] and in assay [7] was “inactive” in each case. Further, the Potency entry in assay [15], in assay [8], in assay [9], in assay [17], in [10] and in assay [11] was “inactive” throughout. Further, the Potency entry in assay [12] and in assay [13] was “inactive” in each case. Also, the result in [14] and in [16] was inactive.
On to `CCOC(=O)c1cncn1C(C)c1ccccc1` (stereo not drawn), for which the Potency result in [1], in assay [2], in assay [3], in assay [4], in assay [5] and in assay [7] was “inactive” throughout. Moreover, the Potency result in assay [8], in assay [9], in [17], in assay [10], in assay [11] and in [13] was “inactive” throughout. Also, the result in [14] and in assay [19] was inactive. For the same compound, the Potency in assay [12] is 26.6 µM (active). In assay [18], the max activation is 0.791%.
For the compound `CCOc1cccc(C2(N3CCN(c4ccccc4)CC3)CCC(C)CC2)c1` (stereo not drawn), the Potency result in assay [1], in assay [2], in assay [3], in assay [5], in assay [6] and in assay [7] was “inactive” in each case. Further, the Potency entry in assay [15], in assay [8], in assay [9], in [17], in assay [10] and in assay [11] was “inactive” throughout. Also, in [12], the Potency result is “inactive”. The result in assay [14], in [16] and in assay [13] was inactive.
Regarding `C[C@H](N)[C@H](O)c1ccc(O)c(O)c1`, the Potency result in assay [1], in assay [2], in assay [3], in assay [4], in assay [5] and in assay [7] was “inactive” in each case. Besides, the Potency entry in [15], in assay [8], in assay [9], in assay [17], in assay [10] and in assay [11] was “inactive” each time. In addition, the Potency result in assay [12], in assay [20] and in [13] was “inactive” in each case. The outcome in [14], in [16] and in assay [19] was inactive. Moreover, the max activation in [18] is -1.11%.
Consider `CCC1CCC(=O)O1` (stereo not drawn), for which the Potency result in assay [1], in [2], in assay [3], in assay [4], in assay [5] and in assay [6] was “inactive” in each case. In addition, the Potency entry in [7], in assay [15], in [8], in assay [9], in assay [17] and in assay [10] was “inactive” throughout. In addition, the Potency entry in assay [11], in [12] and in assay [13] was “inactive” in each case. In [16], the call was inactive.
For `O=C1CC[C@@]2(O)[C@H]3Cc4ccc(O)c5c4[C@@]2(CCN3CC2CC2)[C@H]1O5`, the Potency entry in assay [1], in assay [2], in assay [3], in assay [4], in assay [5] and in assay [7] was “inactive” throughout. In addition, the Potency result in assay [15], in assay [8], in [9], in assay [17], in [10] and in assay [11] was “inactive” throughout. Besides, the Potency entry in assay [13] was “inactive”. The result in [14] and in assay [16] was inactive. The max activation in assay [18] is -2.95%.
In the case of `COCc1cnc(C2=NC(C)(C(C)C)C(=O)N2)c(C(=O)O)c1` (stereo not drawn), the Potency result in assay [1], in assay [2], in [3], in assay [4], in [6] and in assay [7] was “inactive” in each case. Also, the Potency entry in assay [15], in assay [8], in assay [9], in assay [17], in [10] and in assay [11] was “inactive” each time. Further, the Potency entry in assay [12] and in [13] was “inactive” throughout. Besides, the result in assay [14] and in assay [16] was inactive.
